From PubChem BioAssay AID588382 (National Center for Advancing Translational Sciences (NCATS), 2011)
In all, about 1,300 compounds went through this assay and about 150 (12%) were called active. Another 30% or so got no clear call; they are omitted. Calls follow the shape of the dose curve; as a rule, active = well fitted cell-killing curve with a large enough effect; inconclusive = small, poorly fitted or top-dose-only effect, or effect the other way; inactive = flat fitted curve, though single readings scatter. Many of the other results were omitted from the sample, so actives are more common in it than they were.

assay: qHTS of small molecules that selectively kill Giardia lamblia: Hit Validation in HepG2 cytotox; conditions: cell viability; Potency: HepG2 cytotoxicity; series mostly up to 38.3 µM; activity change, negative = cytotoxicity: at the top concentration;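 also: compound exposure lasted overnight at 37 deg C; nearly all actives have a fitted effect of over 55% in size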;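 as to activity change, negative = cytotoxicity: viability measured as cellular ATP by ATPLite luminescence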
In short: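 Counterscreen cytotoxicity: ATPLite luminescence (15 min, room temperature) measured in HepG2 cells exposed overnight at 37 deg C to pin-transferred compound (23 nL) after overnight pre-incubation.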
% is scaled to controls: 0 for no effect and ±100 for the full control effect; potency is read from the fitted curve at half-maximal effect.

| SMILES | activity change, negative = cytotoxicity | Potency |
| --- | --- | --- |
| C/C(=N/NC(=O)C(O)(c1ccccc1)c1ccccc1)c1ccc([N+](=O)[O-])o1 | -24.8% (inactive) | – |
| CN(C(=O)CSc1nc2ccccc2c(=O)n1-c1ccc(F)cc1)C1CCS(=O)(=O)C1 (stereo unspecified) | 0.691% (inactive) | – |
| Clc1ccc(CSc2nc3ccncc3[nH]2)cc1 | – | 1.17 µM (active) |
| O=[N+]([O-])c1cccc2nc3ccccc3c(NCCCn3ccnc3[N+](=O)[O-])c12 | – | 0.0736 µM (active) |
| O=C(Nc1cccc(NC(=O)c2ccccc2Cl)c1)c1ccc([N+](=O)[O-])o1 | – | 2.61 µM (active) |
| Cc1ccc(N=c2c([N+](=O)[O-])nn(-c3ccccc3)n2O)c(C)c1 | -15.1% (inactive) | – |
| COc1ccc(-n2nc([N+](=O)[O-])c(=NCCc3ccc(OC)c(OC)c3)n2O)cc1 | 19.2% (inactive) | – |
| O=C1/C(=C/c2ccncc2)CCC/C1=C\c1ccncc1 | – | 4.14 µM (active) |
| O=C(Nc1ccc2oc(-c3ccccc3F)nc2c1)c1ccc([N+](=O)[O-])o1 | 16.3% (inactive) | – |
| Cc1ccc(CNC(=O)CSc2ccsc2[N+](=O)[O-])cc1 | 11.7% (inactive) | – |
| Cc1ccc(S(=O)(=O)N2[C@@H](c3cccc(Cl)c3)C(C(=O)O)=CC[C@H]2c2cccc(C)c2)cc1 | 18.2% (inactive) | – |
| CCOC(=O)Cc1csc(NC(=S)NC(=O)c2ccc(C)cc2)n1 | – | 2.93 µM (active) |
| Oc1cccc(-c2nnc(-c3cccc(O)c3)nn2)c1 | – | 3.69 µM (active) |
| COC(=O)c1sc(NC(=O)c2ccc([N+](=O)[O-])o2)c(C#N)c1C | -19.1% (inactive) | – |
| CCOC(=O)N/N=C\c1ccc([N+](=O)[O-])s1 | 11.1% (inactive) | – |
| O=C(/C=C/c1cccc([N+](=O)[O-])c1)c1ccco1 | 17.7% (inactive) | – |
| COc1ccc(NC(=O)c2ccc([N+](=O)[O-])cc2[N+](=O)[O-])c(OC)c1 | 4.09% (inactive) | – |
| Cc1ccc(OCC(=O)Nc2nc(C)c(Cl)cc2Cl)c([N+](=O)[O-])n1 | 18.2% (inactive) | – |
| O=[N+]([O-])c1ccc(CN2CCN(c3ccccc3Cl)CC2)o1 | 9.64% (inactive) | – |
| CN(Cc1ccccc1)C(=O)c1ccc([N+](=O)[O-])o1 | 8.4% (inactive) | – |
| O=C(NN1C(=O)c2ccccc2NC1c1ccc([N+](=O)[O-])o1)c1ccc([N+](=O)[O-])cc1 (stereo unspecified) | -15.4% (inactive) | – |

| SMILES | activity change, negative = cytotoxicity | Potency |
| --- | --- | --- |
| Cc1ncc([N+](=O)[O-])n1CCOC(=O)NC(Nc1ccc(F)cc1)C(Cl)(Cl)Cl (stereo unspecified) | -6.6% (inactive) | – |
| CC(=O)Oc1ccc2c(=O)c(Oc3ccccc3[N+](=O)[O-])coc2c1 | 7.74% (inactive) | – |
| CCC(=O)N1CCN(c2ccc(NC(=O)c3ccc([N+](=O)[O-])o3)cc2Cl)CC1 | – | 3.69 µM (active) |
| Cc1nc(C)c(C(=O)Nc2ncc([N+](=O)[O-])s2)o1 | 11.4% (inactive) | – |
| Cc1ccc2nc(N/N=C\c3ccc([N+](=O)[O-])o3)nc(-c3ccccc3)c2c1 | -6.52% (inactive) | – |
| CC(=O)c1c(COC(=O)c2ccc(F)cc2)nc2ccccc2[n+]1[O-] | 26.6% (inactive) | – |
| COC(=O)Nc1nc2ccc(C(=O)c3cccs3)cc2[nH]1 | 20.5% (inactive) | – |
| CSC1SCC2C(=O)N(C)C(C(C)C)C(=O)OCC(NC(=O)c3cnc4ccccc4n3)C(=O)NC(C)C(=O)N(C)C1C(=O)N(C)C(C(C)C)C(=O)OCC(NC(=O)c1cnc3ccccc3n1)C(=O)NC(C)C(=O)N2C (stereo unspecified) | – | 0.0117 µM (active) |
| N=NC(=O)c1ccccc1Nc1c(O)[nH]c2ccccc12 | – | 16.5 µM (active) |
| Cc1ccccc1NC(NC(=O)OCCn1c([N+](=O)[O-])cnc1C)C(Cl)(Cl)Cl (stereo unspecified) | 15.1% (inactive) | – |
| Cc1ccc(C(=O)Nc2ccc3c(c2)OCCO3)o1 | -29% (inactive) | – |
| CCC(=O)Nc1nc(-c2cc([N+](=O)[O-])cs2)cs1 | 22.8% (inactive) | – |
| COc1cc2nc(N3CCN(c4cc(C)ccc4C)CC3)nc(N)c2cc1OC | – | 9.27 µM (active) |
| COc1ccc(-n2nc([N+](=O)[O-])c(=NCCc3ccc(Cl)cc3)n2O)cc1 | -6.29% (inactive) | – |
| CC(=O)Nc1ccc(NS(=O)(=O)c2ccc(C)cc2)c([N+](=O)[O-])c1 | 11.2% (inactive) | – |
| O=C(Nc1nnc(C2=COCCO2)o1)c1cccc(F)c1 | 1.81% (inactive) | – |
| CC(NC(=O)Cn1cc(Br)c([N+](=O)[O-])n1)c1ccccc1 (stereo unspecified) | 19% (inactive) | – |
| O=C(NCc1ccccn1)C1CCCN(S(=O)(=O)c2cc(Cl)ccc2Cl)C1 (stereo unspecified) | – | 3.69 µM (active) |
| O=C1S/C(=C\c2ccc(O)c([N+](=O)[O-])c2)C(=O)N1Cc1cccc([N+](=O)[O-])c1 | -21.5% (inactive) | – |
| CCCn1c(C)cc(C(=O)COc2ccc(C)nc2[N+](=O)[O-])c1C | 5.25% (inactive) | – |
| O=C(Nc1ncccn1)c1ccc([N+](=O)[O-])o1 | 15.6% (inactive) | – |

| SMILES | activity change, negative = cytotoxicity | Potency |
| --- | --- | --- |
| Cc1c(NC(=O)c2cc(-c3ccc(Cl)c(Cl)c3)on2)c(=O)n(-c2ccccc2)n1C | 4.57% (inactive) | – |
| Cn1nc(N)c2c(-c3ccc(Cl)cc3)c(C#N)c(N)nc21 | 18.2% (inactive) | – |
| CCOC(=O)CSc1ccc(C(=O)NCCCN2CCOCC2)cc1[N+](=O)[O-] | 1.58% (inactive) | – |
| COc1cc(/C=C2\COC/C(=C\c3cc(OC)c(OC)c(OC)c3)C2=O)cc(OC)c1OC | – | 2.33 µM (active) |
| Cc1ncc([N+](=O)[O-])n1CCOC(=O)C12CC3CC(CC(C3)C1)C2 | -0.852% (inactive) | – |
| O=C1NCCN1c1ncc([N+](=O)[O-])s1 | 13% (inactive) | – |
| O=[N+]([O-])c1ccc(/C=N/Nc2nc(N3CCCC3)nc(N3CCCC3)n2)o1 | 27.3% (inactive) | – |
| N#C/C(=C\c1ccc(O)c([N+](=O)[O-])c1)C(=O)NCc1ccccc1 | 14.5% (inactive) | – |
| O=C(CSc1ccsc1[N+](=O)[O-])N1CCN(c2ccccn2)CC1 | 4.59% (inactive) | – |
| CC12CN3CC(C)(CN(C1)C3c1ccc([N+](=O)[O-])o1)C2 (stereo unspecified) | 23.5% (inactive) | – |
| Cc1cc(N2CCN(C)CC2)nc2ccc(NC(=S)N3CCN(c4cccc(Cl)c4)CC3)cc12 | -14.4% (inactive) | – |
| CCc1ccc(-c2nc3c(=O)n(C)c(=O)nc-3n(CC)n2)cc1 | – | 1.85 µM (active) |
| CCCC12CN3CC(C)(CN(C1)C3c1ccc([N+](=O)[O-])o1)C2=O (stereo unspecified) | 23.5% (inactive) | – |
| O=C(/C=C/c1ccc(O)c([N+](=O)[O-])c1)c1ccc2ccccc2c1 | -18.5% (inactive) | – |
| Cc1nnc(N/N=C/c2cccs2)[nH]c1=O | – | 2.07 µM (active) |
| COc1ccc(/C=N/Nc2cc(C)nc3c(C)cccc23)cc1 | – | 13.1 µM (active) |
| O=C(COc1cccnc1[N+](=O)[O-])NCc1ccc(F)cc1 | -9.98% (inactive) | – |
| CC/C=C1/N=C2C(=O)N(C)C(=O)N=C2N(C)N1 | – | 3.29 µM (active) |
| Cc1cccc(-n2nc([N+](=O)[O-])c(=NCc3cccnc3)n2O)c1 | 1.38% (inactive) | – |
